Here are results for 15 molecules from PubChem BioAssay AID488975 (Johns Hopkins Ion Channel Center, 2010).

Structures are written as SMILES. The campaign covered roughly 310,000 compounds. About 2,600 (0.84%) were called active.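 How the source made its calls: active means B-score over 3 SD under the library average, and starting fluorescence ratio not unusually high; inactive means the rest.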 What follows is part of a selection rich in actives, with near analogues and random picks from the rest.

For this experiment, the target named is High affinity choline transporter 1 (Homo sapiens) (UniProt Q9GZV3). Description: inhibits the human high affinity choline transporter (AID 488975).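 On B-score: choline stimulus applied at its EC90 after an EC20 pre-addition; B-score computed on integrated fluorescence ratio after choline addition.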 To be noted: CHT-expressing cells, membrane potential dye, choline response, at 10 µM; hits give low values.
High affinity choline transporter 1 (Homo sapiens), sequence (Q9GZV3 whole entry, looked up): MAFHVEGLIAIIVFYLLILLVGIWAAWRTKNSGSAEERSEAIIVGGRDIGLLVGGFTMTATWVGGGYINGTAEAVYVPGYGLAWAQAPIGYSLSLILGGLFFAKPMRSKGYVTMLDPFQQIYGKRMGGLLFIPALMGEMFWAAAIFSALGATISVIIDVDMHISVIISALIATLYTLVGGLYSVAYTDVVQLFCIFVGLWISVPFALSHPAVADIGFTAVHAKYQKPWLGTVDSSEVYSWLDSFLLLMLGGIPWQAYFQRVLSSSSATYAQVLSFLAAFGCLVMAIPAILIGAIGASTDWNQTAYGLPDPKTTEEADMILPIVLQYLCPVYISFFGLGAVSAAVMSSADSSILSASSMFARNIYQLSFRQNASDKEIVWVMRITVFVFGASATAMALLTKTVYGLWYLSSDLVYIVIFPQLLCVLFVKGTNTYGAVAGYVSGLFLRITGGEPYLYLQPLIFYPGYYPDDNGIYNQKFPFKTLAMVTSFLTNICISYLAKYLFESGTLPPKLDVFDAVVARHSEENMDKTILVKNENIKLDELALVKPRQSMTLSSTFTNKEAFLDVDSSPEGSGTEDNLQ
With `Cc1nc2ccccn2c1P(=S)(N1CCCCC1)N1CCCCC1`, the B-score was -6.55 (active).

For `COC(=O)C1=C(c2cc3ccccc3s2)C[C@@H]2CC[C@H]1N2C(=O)NC(C)C`, the B-score result is “inactive”. With `COc1ccccc1N1CCN(C(CNC(=O)Oc2ccccc2)c2cccnc2)CC1` (stereo not given) the figure was -6.58 (active); with `COC(=O)C(c1ccccc1)N1CCCCCC1` (stereo not given), “inactive”. For `O=C(NCC(c1cccnc1)N1CCN(c2ccccc2)CC1)Oc1ccccc1` (stereo not given), the B-score result is “inactive”. On to `COc1ccc(CNCCc2c[nH]c3ccccc23)cc1OC`, for which the B-score result is “inactive”. With `COc1ccc2c(c1)[C@]13CCCCC1C(C2)N(C)CC3` (stereo not given in full) the entry was “inactive”. With `C[N+]1(C)CCOC(O)(c2ccc(-c3ccc(C4(O)C[N+](C)(C)CCO4)cc3)cc2)C1` (stereo not given) the figure was -5.22 (active); with `CC[C@H]1CC2CN3CCc4c([nH]c5ccccc45)C(C(=O)OC)(C2)C13` (stereo not given in full), “inactive”.

As for `C/C(=N/O)c1ccc2ccc3ccccc3c2c1`, the B-score entry is “inactive”. As for `COC(=O)C1=C(c2ccccc2)C[C@@H]2CC[C@H]1N2C(=O)NCc1ccco1`, the B-score result is “inactive”. For `COc1ccc(N2C(=O)/C(=C/c3ccco3)C(=O)NC2=S)cc1` the value was “inactive”; for `C=CCN1C(=O)NC(=O)/C(=C/c2ccc(OCC(=O)Nc3ccc(C)cc3)cc2)C1=O`, “inactive”.

Turning to `COC(=O)C1=C(c2cc3ccccc3s2)C[C@@H]2CC[C@H]1N2C(=O)NCc1cccc2ccccc12`, the B-score result was “inactive”. For `O=C(N/N=C/c1c(O)n(C2CC2)c(=S)[nH]c1=O)c1ccccc1` the value was “inactive”.
